Our source for the ETS1 binding intensity and RUNX1 binding intensity values is the supplement of paper PMC10681739.

Assay [1] concerns the target T1, ETS1 (UniProt P14921).
T1 sequence: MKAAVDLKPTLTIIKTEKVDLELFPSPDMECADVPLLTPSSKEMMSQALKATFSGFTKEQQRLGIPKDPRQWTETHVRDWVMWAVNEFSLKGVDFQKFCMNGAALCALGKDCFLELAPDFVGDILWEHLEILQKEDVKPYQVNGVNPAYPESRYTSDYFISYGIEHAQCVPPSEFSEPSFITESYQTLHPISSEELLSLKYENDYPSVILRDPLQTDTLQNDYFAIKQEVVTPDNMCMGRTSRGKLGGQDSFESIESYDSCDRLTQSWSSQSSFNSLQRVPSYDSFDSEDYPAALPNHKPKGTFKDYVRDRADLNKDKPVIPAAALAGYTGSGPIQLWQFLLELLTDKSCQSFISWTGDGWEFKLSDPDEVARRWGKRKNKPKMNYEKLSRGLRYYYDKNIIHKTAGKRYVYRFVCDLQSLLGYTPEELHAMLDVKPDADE
The experiment in a line: ETS1 binding intensity (PBM fluorescence), ETS1 alone (arbitrary fluorescence units); higher = stronger binding. To be noted: ETS1 concentration 1 nM; RUNX1 concentration 0 nM.

Assay [2] concerns the target RUNX1 (UniProt Q01196). The experiment in a line: RUNX1 binding intensity (PBM fluorescence), RUNX1 alone (arbitrary fluorescence units); higher = stronger binding. Particulars: RUNX1 concentration 2 nM; ETS1 concentration 0 nM. Here is the method:
(§1)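 Cooperative gcPBM on 36-bp genomic probes with neighbouring ETS1 and RUNX1 sites. Recombinant human RUNX1 (2 nM) was incubated alone or with ETS1 (25 nM) and detected with anti-RUNX1 antibody plus Alexa488 secondary. Values are medians over 4 replicate spots; the RUNX1+ETS1 data were normalised to the RUNX1-only data. The probes sit in constant array flanks that are not printed.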

The target in assay [3] is T1, ETS1. Kind of assay: ETS1 binding intensity (PBM fluorescence) in presence of RUNX1, normalised to ETS1-only experiment (arbitrary fluorescence units); higher = stronger binding. To be noted: ETS1 concentration 1 nM; RUNX1 concentration 25 nM.
Assay [4] concerns the target RUNX1 (UniProt Q01196). Kind of assay: RUNX1 binding intensity (PBM fluorescence) in presence of ETS1, normalised to RUNX1-only experiment (arbitrary fluorescence units); higher = stronger binding. To be noted: RUNX1 concentration 2 nM; ETS1 concentration 25 nM. As for the experimental part:
as §1
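For RUNX1 binding intensity (PBM fluorescence) in presence of ETS1, normalised to RUNX1-only experiment in this document: Full-length recombinant human ETS1 or RUNX1 bound to double-stranded 36-bp genomic probes on microarrays, detected by protein-specific primary antibody and Alexa488 secondary, spot fluorescence as median of four replicate spots.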
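For RUNX1 binding intensity (PBM fluorescence), RUNX1 alone in this document: Full-length recombinant human RUNX1 bound to double-stranded 36-bp genomic probes on a high-density microarray, scored as Alexa488 fluorescence per spot via anti-RUNX1 antibody, median of four replicate spots.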

Chain of RUNX1 (Q01196 whole entry): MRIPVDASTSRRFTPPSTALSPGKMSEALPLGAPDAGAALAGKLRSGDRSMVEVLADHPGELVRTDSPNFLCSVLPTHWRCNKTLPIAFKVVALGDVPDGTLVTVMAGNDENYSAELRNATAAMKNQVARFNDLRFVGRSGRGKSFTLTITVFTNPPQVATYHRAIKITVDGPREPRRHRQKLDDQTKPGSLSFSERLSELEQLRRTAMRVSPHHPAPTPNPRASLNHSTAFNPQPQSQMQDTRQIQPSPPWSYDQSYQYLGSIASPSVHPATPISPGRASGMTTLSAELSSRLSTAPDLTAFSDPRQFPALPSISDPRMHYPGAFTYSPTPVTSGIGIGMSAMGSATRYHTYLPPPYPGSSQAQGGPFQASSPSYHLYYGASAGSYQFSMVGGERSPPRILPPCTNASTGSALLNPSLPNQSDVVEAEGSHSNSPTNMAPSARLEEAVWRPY

As for CACGCCTGCGGAAGATGAAAACCACACGTCATGCAG, the ETS1 binding intensity with ETS1 [1] was found to be 448; with ETS1 [3], 803. Also, the RUNX1 binding intensity stood at 960 with RUNX1 [2] and 915 with RUNX1 [4].

On to AGATCAACTTCCACATCCGGTGGTAACAGGGCCCTA, for which the results for the ETS1 binding intensity with ETS1 [1] and in the assay with ETS1 [3] were 5380 and 5560, respectively. In addition, the results for the RUNX1 binding intensity in the assay with RUNX1 [2] and in the assay with RUNX1 [4] were 835 and 2970, respectively.

As for CATGTGCTTCCGGCTTGATCTGTGGTTATTCTGGTT, the ETS1 binding intensity with ETS1 [1] was 1370; with ETS1 [3], 2980. Besides, the RUNX1 binding intensity was 1270 with RUNX1 [2] and 3010 with RUNX1 [4].

Regarding GTTTCTCTGGCCAGGAAATTGAGGTTTCTGTTAGTC, the results for the ETS1 binding intensity in the assay with ETS1 [1] and with ETS1 [3] were 2010 and 3260, respectively. In addition, the figures for the RUNX1 binding intensity with RUNX1 [2] and in the assay with RUNX1 [4] were 851 and 1660, respectively.

With GCCCGGAAGCGCGACGCTGGAGCTGCGGGGTTACCA, the ETS1 binding intensity is 773 with ETS1 [1] and 887 with ETS1 [3]. The RUNX1 binding intensity with RUNX1 [2] came out at 662; in the assay with RUNX1 [4] it was 882.

TCTAGTAAAAGAGGAAGTTCTTAACCACATTTCCAT: the ETS1 binding intensity with ETS1 [1] worked out at 2100; with ETS1 [3], 9250. The RUNX1 binding intensity worked out at 1020 in the assay with RUNX1 [2] and 1620 with RUNX1 [4].

Take GGCGGGACTTCCGGCGTCTCCCCTCGGCGGTTGCTT: the ETS1 binding intensity in the assay with ETS1 [1] was 2330; with ETS1 [3], 2700. Moreover, the RUNX1 binding intensity with RUNX1 [2] was found to be 751; with RUNX1 [4], 1980.

In the case of GCTTCTGAGGAAGTGCGTTCTGTGGGTAGGTGGAGT, the ETS1 binding intensity amounted to 677 with ETS1 [1] and 1000 with ETS1 [3]. In addition, the RUNX1 binding intensity in the assay with RUNX1 [2] came out at 834; with RUNX1 [4] it was 918.

On to GATACCTAGAAGCCAGGAAACCGCGAGCTGCAGTCC, for which the values for the ETS1 binding intensity with ETS1 [1] and with ETS1 [3] were 1080 and 2130, respectively. In addition, the RUNX1 binding intensity with RUNX1 [2] amounted to 1190; with RUNX1 [4], 1380.

With GGACTTCCTGAACTGGGAGGTCACCGACCACAACCT, the ETS1 binding intensity is 354 with ETS1 [1] and 671 with ETS1 [3]. Further, the RUNX1 binding intensity with RUNX1 [2] stood at 831; in the assay with RUNX1 [4], 1740.

On to GCTTACACTTCCTCCCTGAACCCCTGCGGTTTCACA, for which the ETS1 binding intensity with ETS1 [1] is 511; in the assay with ETS1 [3], 1960. In addition, the RUNX1 binding intensity with RUNX1 [2] was determined as 4160; in the assay with RUNX1 [4], 10200.

GTTGGGTGGGGAAGTGGATGGTGGTTTTGGCAGAGG: the ETS1 binding intensity with ETS1 [1] stood at 542; with ETS1 [3], 713. The RUNX1 binding intensity was 960 with RUNX1 [2] and 1210 with RUNX1 [4].

For GCTCTTCACTTCCTGTGGCTCCCGCAGCGGCCGCCG, the ETS1 binding intensity in the assay with ETS1 [1] worked out at 1920; with ETS1 [3], 1560. For the same sequence, the RUNX1 binding intensity was determined as 1090 in the assay with RUNX1 [2] and 2460 with RUNX1 [4].

ACAGATAGTGATATCCTGTGGTCAATTCCCTCCCCT: the ETS1 binding intensity with ETS1 [1] amounted to 949; in the assay with ETS1 [3], 951. Further, the RUNX1 binding intensity with RUNX1 [2] was 1030; in the assay with RUNX1 [4], 2280.

Consider GATGCTTGTTCAGGATGCGGTTTCTTGCAGCAAGTT, for which the ETS1 binding intensity was 674 with ETS1 [1] and 2380 with ETS1 [3]. The RUNX1 binding intensity in the assay with RUNX1 [2] is 3420; with RUNX1 [4] it was 5090.

As to ACTTCACTTCCCAACCTCCCCTGTGGTTAGGTGTGG, the ETS1 binding intensity in the assay with ETS1 [1] turned out to be 365; in the assay with ETS1 [3], 548. The results for the RUNX1 binding intensity in the assay with RUNX1 [2] and with RUNX1 [4] were 1040 and 1220, respectively.

On to CCTCTGTTCTTCACAGGAAGCCACAGGCCTCCCCTG, for which the ETS1 binding intensity with ETS1 [1] was determined as 2840; with ETS1 [3], 3160. In addition, the RUNX1 binding intensity in the assay with RUNX1 [2] was determined as 958; in the assay with RUNX1 [4], 1050.

For AAAATTAAAGCAGGAAGTAATCAACCACATCAAATG, the ETS1 binding intensity in the assay with ETS1 [1] is 3130; with ETS1 [3], 9610. In addition, the RUNX1 binding intensity with RUNX1 [2] was 761; with RUNX1 [4] it was 1610.

Regarding CTGTGAGGCGGAAGTGGCGGGCTCTGTGGGCGCAAG, the ETS1 binding intensity with ETS1 [1] is 3860; with ETS1 [3], 8270. The RUNX1 binding intensity with RUNX1 [2] was 703; with RUNX1 [4], 1430.

Turning to GGCCCAGGAAAGAGGCAGGGGTGCGGTTTCCCTCCG, the ETS1 binding intensity with ETS1 [1] came to 394; with ETS1 [3], 761. Further, the RUNX1 binding intensity with RUNX1 [2] is 1060; in the assay with RUNX1 [4] it was 1480.

As for AGCTGCTGTTTTCCGGCTGCGGCACTGGATGAAGGA, the results for the ETS1 binding intensity with ETS1 [1] and with ETS1 [3] were 498 and 422, respectively. The figures for the RUNX1 binding intensity with RUNX1 [2] and with RUNX1 [4] were 711 and 1350, respectively.

For CAGTGACAGGAAGTGGTTCAGCGGTTGTTTAGGGCT, the ETS1 binding intensity with ETS1 [1] was determined as 7680; in the assay with ETS1 [3], 9430. Besides, the RUNX1 binding intensity was found to be 892 in the assay with RUNX1 [2] and 3830 in the assay with RUNX1 [4].

Take GTTCCTAGGCAGGCAGGATGTGGCTATAAGCTACAT: the values for the ETS1 binding intensity with ETS1 [1] and with ETS1 [3] were 4700 and 6220, respectively. The figures for the RUNX1 binding intensity with RUNX1 [2] and with RUNX1 [4] were 819 and 1150, respectively.

Turning to ATGTCTTCCTGTACAGGAACTGGGTCCCAGCCGCAG, the ETS1 binding intensity was 4120 in the assay with ETS1 [1] and 4430 in the assay with ETS1 [3]. The figures for the RUNX1 binding intensity in the assay with RUNX1 [2] and with RUNX1 [4] were 745 and 1510, respectively.

On to CACCTCACAGCCCGGATACAAACCGCCTACCCGCCC, for which the ETS1 binding intensity with ETS1 [1] was determined as 780; with ETS1 [3] it was 980. The RUNX1 binding intensity with RUNX1 [2] was 1300; with RUNX1 [4], 1230.

As to ATCACTTGTTTCCGCCAGCAAACCACAGGTCCCCAG, the ETS1 binding intensity in the assay with ETS1 [1] is 417; with ETS1 [3], 811. The RUNX1 binding intensity in the assay with RUNX1 [2] worked out at 1550; with RUNX1 [4], 3750.

GCCGTCACTTCCGTCATTCAAACCGCCCGCCAATGG: the figures for the ETS1 binding intensity in the assay with ETS1 [1] and with ETS1 [3] were 823 and 1160, respectively. Also, the RUNX1 binding intensity was determined as 1050 with RUNX1 [2] and 2520 with RUNX1 [4].

With AGTGGCTACCACTTCCTTCTCTTACCACAGTTCCTT, the ETS1 binding intensity in the assay with ETS1 [1] was found to be 442; with ETS1 [3], 607. For the same sequence, the RUNX1 binding intensity in the assay with RUNX1 [2] worked out at 1550; with RUNX1 [4], 4520.

In the case of CGCCGCTCAACTTCCGGCAACCACAGCTCTCTCTGA, the values for the ETS1 binding intensity with ETS1 [1] and in the assay with ETS1 [3] were 1830 and 3870, respectively. Also, the RUNX1 binding intensity was 1070 in the assay with RUNX1 [2] and 3150 in the assay with RUNX1 [4].

Turning to GGGGCTGGGAAAGGATGTGGTAAGGGCCAGTCAGTC, the results for the ETS1 binding intensity with ETS1 [1] and in the assay with ETS1 [3] were 884 and 3240, respectively. Besides, the RUNX1 binding intensity in the assay with RUNX1 [2] amounted to 749; with RUNX1 [4] it was 1920.

Turning to ACTCCCTAGAGCAGGAAGCCTGTGGTTTGTAATTGG, the ETS1 binding intensity with ETS1 [1] was found to be 1140; with ETS1 [3] it was 7950. Besides, the RUNX1 binding intensity with RUNX1 [2] was 1040; with RUNX1 [4] it was 1480.

Regarding GGCGGCACTAGGCTTCCGCCTCACCGCAGTGGGGTT, the figures for the ETS1 binding intensity with ETS1 [1] and in the assay with ETS1 [3] were 362 and 845, respectively. Also, the RUNX1 binding intensity turned out to be 855 with RUNX1 [2] and 1430 with RUNX1 [4].

In the case of GCCCAGGCAGGAAGCCAGGCGCCCACAGGTTGGCAG, the ETS1 binding intensity with ETS1 [1] was 990; with ETS1 [3], 1090. For the same sequence, the RUNX1 binding intensity with RUNX1 [2] is 643; in the assay with RUNX1 [4], 923.

For GGGGTCAGGAAATGGGTGTGCCGCGGGTAAGGCGCT, the ETS1 binding intensity with ETS1 [1] came to 949; in the assay with ETS1 [3], 921. Also, the RUNX1 binding intensity with RUNX1 [2] was determined as 733; with RUNX1 [4], 984.

Turning to TCTTCAGGCGTCTTTCCGGTGGTGGTCGTTTTTGCT, the figures for the ETS1 binding intensity with ETS1 [1] and with ETS1 [3] were 1530 and 1330, respectively. Also, the figures for the RUNX1 binding intensity with RUNX1 [2] and with RUNX1 [4] were 905 and 1390, respectively.

On to ATGGCGGAGCGGAAGTCCCAGCCACAACGCGAAAAG, for which the results for the ETS1 binding intensity with ETS1 [1] and with ETS1 [3] were 3810 and 5670, respectively. For the same sequence, the RUNX1 binding intensity with RUNX1 [2] amounted to 782; with RUNX1 [4], 1370.

Regarding CCCGCCACTTCCCTGCCTCTGCGGGAGCCCCCCAGC, the values for the ETS1 binding intensity in the assay with ETS1 [1] and in the assay with ETS1 [3] were 573 and 545, respectively. In addition, the RUNX1 binding intensity is 938 with RUNX1 [2] and 1430 in the assay with RUNX1 [4].
